In PubChem BioAssay AID1159580 (chemical genetic matrix, 2015):
The campaign covered roughly 5,500 compounds. About 2,000 (36%) were called active. Inconclusive results (about 18%) are left out. No stated cut-off is given here; in the data, active means normalized growth mostly below about 0.91 (no sharp cut-off); inconclusive means no clear call, values can overlap the other calls; inactive means mostly above about 0.92. The list shows a part of the results.

Assay: chemical genetic growth profiling, strain panel (AID 1159580);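 further: tested at 20 µM; growth read once vehicle control cultures reached saturation at 30 °C; 1 = growth at the plate median or of vehicle wells; lower values mean less growth of the strain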
Conditions: growth OD

Measured: normalized growth

O=C(O)COc1ccc(Cl)cc1Cl
inactive: S. cerevisiae deletion strains, locus YJR043C, strain POL32, hits give low values 1.02 | S. cerevisiae deletion strains, locus YJR075W, strain HOC1, hits give low values 1.02 | S. cerevisiae deletion strains, locus YKL009W, strain mrt4, hits give low values 1.04 | S. cerevisiae deletion strains, locus YKL068W, hits give low values 1.01 | S. cerevisiae deletion strains, locus YKL085W, strain MDH1 (second series), hits give low values 1.01 | S. cerevisiae deletion strains, locus YKL085W, strain MDH1, hits give low values 1.01 | S. cerevisiae deletion strains, locus YKL160W, strain elf1, hits give low values 0.996 | S. cerevisiae deletion strains, locus YKL190W, strain CNB1, hits give low values 1.02 | S. cerevisiae deletion strains, locus YKR001C, strain vps1, hits give low values 1.04 | S. cerevisiae deletion strains, locus YKR026C, strain gcn3, hits give low values 0.988 | S. cerevisiae deletion strains, locus YKR091W, strain srl3, hits give low values 0.999 | S. cerevisiae deletion strains, locus YLL001W, strain dnm1, hits give low values 1 | S. cerevisiae deletion strains, locus YLL026W, hits give low values 0.988 | S. cerevisiae deletion strains, locus YLL041C, strain sdh2, hits give low values 0.995 | S. cerevisiae deletion strains, locus YLR027C, strain aat2, hits give low values 0.993 | S. cerevisiae deletion strains, locus YLR039C, strain RIC1, hits give low values 1.04 | S. cerevisiae deletion strains, locus YLR058C, strain SHM2, hits give low values 1.01 | S. cerevisiae deletion strains, locus YLR102C, strain apc9, hits give low values 1.03 | S. cerevisiae deletion strains, locus YLR221C, strain rsa3, hits give low values 0.989 | S. cerevisiae deletion strains, locus YLR258W, strain gsy2, hits give low values 0.994 | S. cerevisiae deletion strains, locus YLR262C, strain YPT6 (second series), hits give low values 0.996 | S. cerevisiae deletion strains, locus YLR262C, strain YPT6, hits give low values 1.08 | S. cerevisiae deletion strains, locus YLR268W, strain sec22, hits give low values 1.02 | S. cerevisiae deletion strains, locus YLR320W, strain mms22, hits give low values 0.991 | S. cerevisiae deletion strains, locus YLR330W, strain CHS5, hits give low values 1.01 | S. cerevisiae deletion strains, locus YLR342W, strain FKS1 (second series), hits give low values 1.03 | S. cerevisiae deletion strains, locus YLR342W, strain FKS1, hits give low values 1 | S. cerevisiae deletion strains, locus YLR357W, strain rsc2, hits give low values 0.989 | S. cerevisiae deletion strains, locus YLR370C, strain arc18, hits give low values 0.994 | S. cerevisiae deletion strains, locus YLR371W, strain rom2, hits give low values 1.03 | S. cerevisiae deletion strains, locus YLR384C, strain iki3, hits give low values 0.997 | S. cerevisiae deletion strains, locus YLR418C, strain cdc73, hits give low values 1.06 | S. cerevisiae deletion strains, locus YML016C, strain PPZ1, hits give low values 1.01 | S. cerevisiae deletion strains, locus YML032C, strain rad52, hits give low values 1.04 | S. cerevisiae deletion strains, locus YML120C, strain ndi1, hits give low values 0.989 | S. cerevisiae deletion strains, locus YML124C, strain tub3, hits give low values 1.02 | S. cerevisiae deletion strains, locus YMR058W, strain fet3, hits give low values 0.999 | S. cerevisiae deletion strains, locus YMR078C, strain ctf18, hits give low values 1.02 | S. cerevisiae deletion strains, locus YMR125W, strain sto1, hits give low values 0.993 | S. cerevisiae deletion strains, locus YMR129W, hits give low values 0.996 | S. cerevisiae deletion strains, locus YMR205C, strain PFK2, hits give low values 0.984 | S. cerevisiae deletion strains, locus YMR223W, strain ubp8, hits give low values 1.03 | S. cerevisiae deletion strains, locus YMR231W, strain pep5, hits give low values 0.992 | S. cerevisiae deletion strains, locus YMR263W, strain SAP30, hits give low values 1.01 | S. cerevisiae deletion strains, locus YMR307W, strain GAS1, hits give low values 1.04 | S. cerevisiae deletion strains, locus YNL067W, strain RPL9B, hits give low values 1.02 | S. cerevisiae deletion strains, locus YNL071W, strain lat1, hits give low values 1.01 | S. cerevisiae deletion strains, locus YNL128W, strain TEP1, hits give low values 1.02 | S. cerevisiae deletion strains, locus YNL153C, strain GIM3, hits give low values 0.993 | S. cerevisiae deletion strains, locus YNL209W, strain ssb2, hits give low values 1 | S. cerevisiae deletion strains, locus YNL233W, strain BNI4, hits give low values 1.03 | S. cerevisiae deletion strains, locus YNL248C, strain rpa49, hits give low values 0.989 | S. cerevisiae deletion strains, locus YNL250W, strain rad50, hits give low values 1.02 | S. cerevisiae deletion strains, locus YNL271C, strain bni1, hits give low values 1.02 | S. cerevisiae deletion strains, locus YNL298W, strain CLA4, hits give low values 1.04 | S. cerevisiae deletion strains, locus YNL307C, strain MCK1, hits give low values 1.03 | S. cerevisiae deletion strains, locus YNL322C, strain KRE1 (second series), hits give low values 0.994 | S. cerevisiae deletion strains, locus YNL322C, strain KRE1, hits give low values 1.01 | S. cerevisiae deletion strains, locus YNR049C, strain mso1, hits give low values 0.993 | S. cerevisiae deletion strains, locus YNR052C, strain pop2, hits give low values 1.03 | S. cerevisiae deletion strains, locus YOL006C, strain TOP1, hits give low values 1.08 | S. cerevisiae deletion strains, locus YOL012C, strain htz1 1.3 | S. cerevisiae deletion strains, locus YOL147C, strain pex11, hits give low values 1.02 | S. cerevisiae deletion strains, locus YOR001W, strain rrp6, hits give low values 0.993 | S. cerevisiae deletion strains, locus YOR061W, strain CKA2, hits give low values 1.01 | S. cerevisiae deletion strains, locus YOR069W, strain VPS5, hits give low values 1.01 | S. cerevisiae deletion strains, locus YOR070C, strain gyp1, hits give low values 1 | S. cerevisiae deletion strains, locus YOR080W, strain dia2, hits give low values 0.996 | S. cerevisiae deletion strains, locus YOR083W, strain WHI5, hits give low values 0.998 | S. cerevisiae deletion strains, locus YOR106W, strain vam3, hits give low values 0.994 | S. cerevisiae deletion strains, locus YOR136W, strain idh2, hits give low values 1.02 | S. cerevisiae deletion strains, locus YOR144C, strain elg1, hits give low values 1.02 | S. cerevisiae deletion strains, locus YOR184W, strain ser1, hits give low values 1.03 | S. cerevisiae deletion strains, locus YOR265W, strain rbl2, hits give low values 0.992 | S. cerevisiae deletion strains, locus YOR270C, strain vph1, hits give low values 1.01 | S. cerevisiae deletion strains, locus YOR290C, strain snf2, hits give low values 1 | S. cerevisiae deletion strains, locus YOR316C, strain cot1, hits give low values 1.03 | S. cerevisiae deletion strains, locus YPL051W, strain arl3, hits give low values 0.993 | S. cerevisiae deletion strains, locus YPL055C, strain LGE1, hits give low values 1.03 | S. cerevisiae deletion strains, locus YPL078C, strain atp4, hits give low values 0.999 | S. cerevisiae deletion strains, locus YPL106C, strain sse1, hits give low values 0.983 | S. cerevisiae deletion strains, locus YPL240C, strain hsp82, hits give low values 0.993 | S. cerevisiae deletion strains, locus YPL241C, strain CIN2, hits give low values 1.01 | S. cerevisiae deletion strains, locus YPR119W, strain clb2, hits give low values 1.01 | S. cerevisiae deletion strains, locus YPR141C, strain kar3, hits give low values 1.03 | S. cerevisiae deletion strains, locus YPR163C, strain tif3, hits give low values 1.02 | S. cerevisiae deletion strains, locus YPR167C, strain met16, hits give low values 1.03 | S. cerevisiae deletion strains, strain wtn01, hits give low values 1.02 | S. cerevisiae strains, strain wild type, hits give low values 1.01
